From the supplement of paper PMC3334620
In all, about 33,000 sequences were measured (“E-score (-0.5 to 0.5)”: median about -0.0014, highest 2% from about 0.25 on). The entries come from a sample that favours the highest values as a whole.

biological target: T1, Cad1 (UniProt P24813); test: PBM E-score (8-mer binding enrichment) (E-score (-0.5 to 0.5)); higher = stronger / more preferred TF binding; conditions: protein concentration: 100 nM; construct: GST-full length
T1 sequence: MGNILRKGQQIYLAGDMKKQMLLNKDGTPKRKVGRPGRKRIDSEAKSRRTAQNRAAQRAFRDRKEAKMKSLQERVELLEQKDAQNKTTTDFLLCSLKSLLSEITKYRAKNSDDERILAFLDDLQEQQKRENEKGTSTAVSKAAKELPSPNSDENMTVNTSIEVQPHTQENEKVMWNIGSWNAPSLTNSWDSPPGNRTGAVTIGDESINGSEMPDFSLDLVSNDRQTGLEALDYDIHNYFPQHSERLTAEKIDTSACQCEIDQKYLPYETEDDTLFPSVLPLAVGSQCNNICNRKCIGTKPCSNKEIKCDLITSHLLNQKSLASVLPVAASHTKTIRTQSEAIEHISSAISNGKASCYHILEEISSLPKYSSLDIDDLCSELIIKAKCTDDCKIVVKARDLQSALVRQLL
Summary of the method: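 Universal all-10-mer Agilent arrays, double-stranded by primer extension on fresh or once-stripped slides, were probed with about 100-200 nM GST-tagged yeast transcription factors made by PURExpress. Fluorescent anti-GST detected bound protein, and masliner normalised the scans. E-scores from the Universal PBM Analysis Suite were given to each ungapped eight-base word pooled with its reverse complement.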

Row | Sequence | PBM E-score
1 | GGGTCCGA | -0.21
2 | AAACATAG | -0.0611
3 | AGAATGAT | 0.0516
4 | CGAATAGC | 0.0486
5 | TTAACAAA | 0.0927
6 | ACGAACAA | 0.184
7 | TGGAGAAA | -0.151
8 | ACTAATTC | 0.306
9 | ACCCGGCG | -0.12
10 | CACACTCG | 0.0692
11 | CTCAACGA | -0.0873
12 | CACGAAAA | 0.161
13 | ACCCGGAC | -0.179
14 | CTCGGCAG | 0.136
15 | CTCGCTCA | 0.138
16 | GATTTCAA | 0.013
17 | CAAGATTG | -0.0156
18 | CTATATCC | -0.0465
19 | TACATGTA | 0.27
20 | AGCTCCGG | -0.115
21 | GTCTGCGA | 0.0486
22 | ATTATTCG | 0.195
23 | AATATAGG | 0.123
24 | CCTAATAC | 0.013
25 | ATATTAGA | 0.197
26 | TTCAAAAA | -0.0855

Row | Sequence | PBM E-score
27 | CGCACACC | 0.0191
28 | AAGGTGAG | -0.192
29 | AATTACAT | 0.354
30 | AACGTAAA | 0.0278
31 | AACGGATC | 0.217
32 | ACTCTAAG | -0.094
33 | ATGAGTAG | 0.0743
34 | GCGAAATA | -0.0552
35 | TAATTACA | 0.265
36 | GTGCCGAA | -0.0386
37 | ACCGCCGA | -0.0944
38 | ACGTAGGG | -0.284
39 | CCTAGACC | -0.179
40 | ACATTGTG | -0.0593
41 | GGTTTCAC | 0.00803
42 | CTAATTAG | 0.41
43 | GTGTGACA | 0.0138
44 | AGCTCGAA | 0.151
45 | CTGCTGAC | 0.275
46 | AAACTTAA | 0.171
47 | GATCCTAC | 0.00192
48 | CCAGCGTA | -0.0528
49 | GCGGGATA | 0.0173
50 | CGTTCGTC | 0.248
51 | GGAATGAC | -0.179
52 | GGGGTTCA | -0.191

Row | Sequence | PBM E-score
53 | CGCGCAGC | 0.103
54 | GGTAAACA | 0.124
55 | ATTCGTAA | 0.26
56 | ACAAATGC | 0.255
57 | AGCGCGAG | 0.0178
58 | AAACAATT | 0.114
59 | ACCCGCGA | 0.0834
60 | AAATATAC | -0.0915
61 | CGTAAACA | 0.256
62 | CATTGAGA | -0.109
63 | CCGCGCGG | 0.417
64 | ATTCGCAC | 0.00983
65 | GATTACTA | 0.392
66 | GAGCATCC | -0.169
67 | CCAATTTC | 0.105
68 | CCTACCGC | -0.0896
69 | TGTGGCAA | 0.0896
70 | GATTACAA | 0.294
71 | ATATATAA | 0.32
72 | ACTCGACG | 0.0798
73 | ATAATACC | 0.215
74 | GAGGTTCA | 0.0769
75 | GCTCATGA | 0.0686
76 | GTTATCAA | 0.129
77 | CCGAAACA | 0.0714
78 | CCGTATTC | -0.0178

Row | Sequence | PBM E-score
79 | ATTGTCCG | 0.271
80 | ATTAATGG | 0.239
81 | GAACAACA | -0.043
82 | TATTAACA | 0.25
83 | AAACGAAC | 0.0751
84 | ATCGTAGC | 0.0921
85 | TTAAGCAA | -0.0269
86 | AACGGAAT | 0.269
87 | CAAGTGGA | -0.0832
88 | GAAGATTA | 0.181
89 | ACGCGTCA | 0.198
90 | AAATATTA | 0.298
91 | CATTTTTC | 0.124
92 | CGTACCAG | -0.0767
93 | TTAAACAA | -0.157
94 | GTTTGTCA | 0.317
95 | CGCGCACG | 0.0231
96 | AACGGATT | 0.317
97 | AACCCCGC | -0.159
98 | ACGTAAGA | 0.199
99 | ACAGCGCC | -0.0091
100 | AATAAGAG | 0.0662
101 | ATCAGCAA | 0.122
102 | GCGTAATA | 0.142
103 | AACCAGTT | 0.27
104 | AGTAATTG | 0.0751

Row | Sequence | PBM E-score
105 | AAAAAAAC | 0.121
106 | AATATCCT | -0.0122
107 | CGCTACTC | 0.0265
108 | GGACTTGA | -0.232
109 | CTATACTA | 0.0535
110 | AATCTGCG | 0.00478
111 | CTGCGCTA | 0.0362
112 | AGTTAAAA | 0.14
113 | CGGGGGCC | -0.42
114 | AGGGCACA | -0.116
115 | ATAAGCAT | 0.0827
116 | ACTACATA | 0.0142
117 | ATACTCTA | -0.0262
118 | AAGTTGGC | -0.125
119 | ACGCACTG | -0.0467
120 | ATTTAGTA | 0.293
121 | CCGAACAA | 0.107
122 | AACCGCGA | 0.287
123 | GACGAAAA | 0.297
124 | AGACCGGA | -0.062
125 | ACAAACAT | 0.145
126 | GACTCAAA | -0.0319
127 | CTGCTCAC | -0.0643
128 | ATGGTCCC | -0.189
129 | ATTTAGGA | 0.0482
130 | AAACTAAA | 0.141

Row | Sequence | PBM E-score
131 | CAGGTTTC | 0.111
132 | GAATTATA | 0.19
133 | ACGCGCGA | 0.139
134 | CTAACTGC | -0.0676
135 | CTAAAATA | 0.0866
136 | CGTACTTC | 0.096
137 | CAACCGAC | 0.252
138 | AATATTCC | 0.297
139 | AGTAATAG | 0.16
140 | AGTCTCAT | -0.0485
141 | ACATAACT | 0.0912
142 | AATTTCCG | 0.24
143 | ATCAGCAC | 0.0147
144 | TACTAATA | 0.285
145 | AACCAGTA | 0.157
146 | CCAGTCTC | -0.286
147 | GCTTTGCC | -0.183
148 | AGTTGGAT | -0.0953
149 | ACGGGTCT | -0.252
150 | TGTTATAA | 0.253
151 | CTTTGTTA | 0.222
152 | GGTAGTAA | -0.0434
153 | TTTATAAA | 0.261
154 | GCAATTGC | 0.33
155 | ATACTACA | 0.264
156 | ATGTCACA | 0.306

Row | Sequence | PBM E-score
157 | AGCGCGCA | 0.355
158 | GCTCAGCC | -0.143
159 | CTTACGTA | 0.328
160 | AACTCCGT | 0.0805
161 | GTTCCGCA | 0.252
162 | CTATTAGA | -0.057
163 | GCACGAAA | 0.197
164 | GATCAAAA | 0.144
165 | ATGAACGC | 0.252
166 | CTTCCGTC | -0.133
167 | ATTGTTAA | 0.0122
168 | AAATATGC | 0.069
169 | CCCGCCGG | -0.00326
170 | ACGCCTCT | -0.183
171 | AGGTAAAT | -0.00978
172 | CCTGCTAG | -0.182
173 | CCTGACTC | -0.139
174 | CGATCACA | 0.204
175 | GCTACATA | -0.00397
176 | ACGAAAGT | 0.0253
177 | TCAGAGAA | -0.0244
